In PubChem BioAssay AID1345085 (National Center for Advancing Translational Sciences (NCATS), 2018):
Records with an inconclusive call do not appear. Calls of active or inactive are those of the source. The call rests on the fitted dose curve; in most records, active means well fitted cell-killing curve with a large enough effect; inconclusive means small, poorly fitted or top-dose-only effect, or effect the other way; inactive means no such curve, though single readings can be large or run the other way.

tested on: SW626; assay: Confirmatory qHTS for gynecologic anti-cancer compounds from libraries of approved drugs and bioactive compounds; details: gynecologic cancer cell panel viability, ATPlite luminescence, 48 h; series mostly up to 57.6 µM; further: nearly all actives have a fitted effect of over 55% in size
Outline: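 Seeding 1,000 cells per well preceded overnight (16 h) attachment, after which 48 h drug treatment across 57.5 uM–0.977 nM (11 points) was applied. Remaining cellular ATP, detected by ATPlite luminescence, defined IC50.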
Potency means the concentration at half of the fitted maximal effect.

Question: Which Potency does the source give for `O=C(/C=C/c1cccc(S(=O)(=O)Nc2ccccc2)c1)NO` here?
Answer: 1.33 µM (active)

Question: For `Nc1ccccc1NC(=O)c1ccc(CNc2nccc(-c3cccnc3)n2)cc1`, which Potency is on record?
Answer: 0.685 µM (active)

Question: How did the Potency turn out when `CC(C)(C)C(=O)OCOP(=O)(COCCn1cnc2c(N)ncnc21)OCOC(=O)C(C)(C)C` was run?
Answer: 17.2 µM (active)

Question: `O=C1c2c(O)ccc(O)c2C(=O)c2c(NCCNCCO)ccc(NCCNCCO)c21` was tested. Which Potency did it give?
Answer: 6.85 µM (active)

Question: `COc1ccc2c(c1OC)C(=O)O[C@@H]2[C@H]1c2c(cc3c(c2OC)OCO3)CCN1C` was tested. Which Potency did it give?
Answer: inactive

Question: With `FC(F)(F)c1ccc(/C=C/c2nc(COc3ccc(CCCCn4ccnn4)cc3)co2)cc1` as the compound, how does the Potency read?
Answer: inactive

Question: Which Potency does the source give for `COc1ccc(OC)c(-c2nnc3ccc(-c4ccc(OC)c(O[C@@H]5CCOC5)c4)nn23)c1` here?
Answer: 8.63 µM (active)

Question: With `COc1cc(C(=O)N2CCC(N3CCN(C)CC3)CC2)ccc1Nc1ncc2c(n1)N(C)c1ccccc1C(=O)N2C` as the compound, how does the Potency read?
Answer: 7.69 µM (active)

Question: Which Potency does the source give for `O=C1N(c2ccccc2)c2ccccc2C1(Cc1ccncc1)Cc1ccncc1` here?
Answer: inactive

Question: Which Potency does the source give for `C=CC(=O)Nc1cc2c(Nc3ccc(F)c(Cl)c3)ncnc2cc1OCCCN1CCOCC1` here?
Answer: 21.7 µM (active)

Question: `CCCCc1nc2cc(/C=C/C(=O)NO)ccc2n1CCN(CC)CC` was tested. Which Potency did it give?
Answer: 0.769 µM (active)

Question: Which Potency does the source give for `CN(NC(=O)CC(=O)NN(C)C(=S)c1ccccc1)C(=S)c1ccccc1` here?
Answer: 0.0968 µM (active)

Question: `CC1=C(CO)C(=O)O[C@@H]([C@@H](C)[C@H]2CC[C@H]3[C@@H]4C[C@H]5O[C@]56[C@@H](O)C=CC(=O)[C@]6(C)[C@H]4CC[C@]23C)C1` was tested. Which Potency did it give?
Answer: 5.3 µM (active)

Question: `c1cc(N[C@@H]2CCNC2)nc(-c2cnc3ccc(-c4cn[nH]c4)cn23)c1` was tested. Which Potency did it give?
Answer: inactive

Question: Which Potency does the source give for `CN(Cc1cnc2nc(N)nc(N)c2n1)c1ccc(C(=O)N[C@@H](CCC(=O)O)C(=O)O)cc1` here?
Answer: inactive

Question: How did the Potency turn out when `N#CC1(c2cccc(C(=O)Nc3cc(Oc4ccc5nc(NC(=O)C6CC6)sc5n4)ccc3F)c2Cl)CC1` was run?
Answer: 4.85 µM (active)

Question: `COc1c(C)c2c(c(O)c1C/C=C(\C)CCC(=O)OCCN1CCOCC1)C(=O)OC2` was tested. Which Potency did it give?
Answer: inactive

Question: `CCc1nc(C(N)=O)c(Nc2ccc(N3CCC(N4CCN(C)CC4)CC3)c(OC)c2)nc1NC1CCOCC1` was tested. Which Potency did it give?
Answer: 3.78 µM (active)

Question: `CCN(CC)CCCC(C)Nc1c2ccc(Cl)cc2nc2ccc(OC)cc12` (stereo not given) was tested. Which Potency did it give?
Answer: 27.3 µM (active)

Question: With `CN1C2CCC1CC(OC(=O)[C@H](CO)c1ccccc1)C2` (stereo not given in full) as the compound, how does the Potency read?
Answer: inactive

Question: Which Potency does the source give for `CCC1C(=O)N(C)c2cnc(Nc3ccc(C(=O)NC4CCN(C)CC4)cc3OC)nc2N1C1CCCC1` (stereo not given) here?
Answer: 2.43 µM (active)

Question: For `CS(=O)(=O)c1ccc(-c2cnc(N)c(C(=O)Nc3ccccc3)n2)cc1`, which Potency is on record?
Answer: inactive

Question: How did the Potency turn out when `Cc1ccc(C(=O)N(CCCN)C(c2nc3cc(Cl)ccc3c(=O)n2Cc2ccccc2)C(C)C)cc1` (stereo not given) was run?
Answer: 9.68 µM (active)

Question: Which Potency does the source give for `OCCNC1CCCc2c1[nH]c1ccc(-c3ccccc3)cc21` (stereo not given) here?
Answer: 19.3 µM (active)

Question: `COc1cc(N2CCC(N)CC2)ccc1Nc1ncc(Cl)c(-c2c[nH]c3ccccc23)n1` was tested. Which Potency did it give?
Answer: 21.7 µM (active)

Question: With `Cc1cc(C(=O)N2CCN(c3cccc(Cl)c3)CC2)n(-c2ccccc2)n1` as the compound, how does the Potency read?
Answer: inactive

Question: With `O=C(Nc1cn[nH]c1-c1nc2ccc(CN3CCOCC3)cc2[nH]1)NC1CC1` as the compound, how does the Potency read?
Answer: inactive

Question: With `COc1cc2c(NC3CCN(C(C)C)CC3)nc(C3CCCCC3)nc2cc1OCCCN1CCCC1` as the compound, how does the Potency read?
Answer: 10.9 µM (active)

Question: Which Potency does the source give for `O=C(O)c1ccc(Nc2ncc3c(n2)-c2ccc(Cl)cc2C(c2c(F)cccc2F)=NC3)cc1` here?
Answer: inactive

Question: `CCCS(=O)c1ccc2nc(NC(=O)OC)[nH]c2c1` (stereo not given) was tested. Which Potency did it give?
Answer: inactive
